Measured values taken from the supplement of paper PMC8975748.
Structures can show the parent of a compound that is named as a salt. ± gives the standard deviation of the averaged measurements.

Experiments:
[1] = test system: Saccharomyces cerevisiae BY4741 SeMeCo community; assay: mean cell size (pixel area) (pixels); higher = larger cells; conditions: 10 µM; 24 h; SM minimal medium
Outline: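 Drug was acoustically predosed into 384-well plates to a final 10 µM in SM medium, and each well received 70 µl of Saccharomyces cerevisiae BY4741 diluted to OD600 = 0.3 from an overnight preculture at OD600 = 1.0. This four-plasmid fluorescent community carries one fluorescent marker per plasmid, and each plasmid complements one auxotrophy. After 24 h, the cells were fixed with paraformaldehyde and imaged by automated confocal microscopy, and Harmony analysis yielded mean cell pixel area per well. Each value is averaged over 3 replicates. Same SeMeCo high-content imaging drug screen: Selleck FDA-approved drugs at 10 µM, 24 h in SM medium, 384-well plates, 3 replicates.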

[2] = test system: Saccharomyces cerevisiae BY4741 SeMeCo community; assay: z-score of prototroph abundance vs DMSO median; higher = larger share of this subpopulation than in DMSO controls; conditions: 10 µM; 24 h; SM minimal medium; subpopulation (auxotrophy): Prototroph
Outline: (§1)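 Automated confocal microscopy of paraformaldehyde-fixed cells was used to follow a Saccharomyces cerevisiae BY4741 community carrying four plasmids, each restoring one auxotrophy and encoding a distinct fluorescent protein. The community was pre-grown overnight to OD600 1.0, diluted to 0.3, and added at 70 µl to 384-well plates acoustically predosed with library drugs (10 µM final) for 24 h of growth in minimal SM medium. Single-auxotroph fluorescent strains set thresholds and autofluorescence correction, and each subpopulation's abundance was scored as a z-score against the vehicle-well median.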

[3] = test system: Saccharomyces cerevisiae BY4741 SeMeCo community; assay: z-score of subpopulation abundance vs DMSO median, subpopulation auxotrophic for M; higher = larger share of this subpopulation than in DMSO controls; conditions: 10 µM; 24 h; SM minimal medium; subpopulation (auxotrophy): M
Outline: as §1

[4] = test system: Saccharomyces cerevisiae BY4741 SeMeCo community; assay: z-score of subpopulation abundance vs DMSO median, subpopulation auxotrophic for L; higher = larger share of this subpopulation than in DMSO controls; conditions: 10 µM; 24 h; SM minimal medium; subpopulation (auxotrophy): L
Outline: as §1

[5] = test system: Saccharomyces cerevisiae BY4741 SeMeCo community; assay: z-score of subpopulation abundance vs DMSO median, subpopulation auxotrophic for U; higher = larger share of this subpopulation than in DMSO controls; conditions: 10 µM; 24 h; SM minimal medium; subpopulation (auxotrophy): U
Outline: as §1

[6] = test system: Saccharomyces cerevisiae BY4741 SeMeCo community; assay: z-score of subpopulation abundance vs DMSO median, subpopulation auxotrophic for H; higher = larger share of this subpopulation than in DMSO controls; conditions: 10 µM; 24 h; SM minimal medium; subpopulation (auxotrophy): H
Outline: as §1

[7] = test system: Saccharomyces cerevisiae BY4741 SeMeCo community; assay: z-score of subpopulation abundance vs DMSO median, subpopulation auxotrophic for LU; higher = larger share of this subpopulation than in DMSO controls; conditions: 10 µM; 24 h; SM minimal medium; subpopulation (auxotrophy): LU
Outline: as §1

[8] = test system: Saccharomyces cerevisiae BY4741 SeMeCo community; assay: z-score of subpopulation abundance vs DMSO median, subpopulation auxotrophic for HM; higher = larger share of this subpopulation than in DMSO controls; conditions: 10 µM; 24 h; SM minimal medium; subpopulation (auxotrophy): HM
Outline: as §1

[9] = test system: Saccharomyces cerevisiae BY4741 SeMeCo community; assay: z-score of subpopulation abundance vs DMSO median, subpopulation auxotrophic for HU; higher = larger share of this subpopulation than in DMSO controls; conditions: 10 µM; 24 h; SM minimal medium; subpopulation (auxotrophy): HU
Outline: as §1

[10] = test system: Saccharomyces cerevisiae BY4741 SeMeCo community; assay: z-score of subpopulation abundance vs DMSO median, subpopulation auxotrophic for UM; higher = larger share of this subpopulation than in DMSO controls; conditions: 10 µM; 24 h; SM minimal medium; subpopulation (auxotrophy): UM
Outline: as §1

[11] = test system: Saccharomyces cerevisiae BY4741 SeMeCo community; assay: z-score of subpopulation abundance vs DMSO median, subpopulation auxotrophic for HL; higher = larger share of this subpopulation than in DMSO controls; conditions: 10 µM; 24 h; SM minimal medium; subpopulation (auxotrophy): HL
Outline: as §1

[12] = test system: Saccharomyces cerevisiae BY4741 SeMeCo community; assay: z-score of subpopulation abundance vs DMSO median, subpopulation auxotrophic for HLU; higher = larger share of this subpopulation than in DMSO controls; conditions: 10 µM; 24 h; SM minimal medium; subpopulation (auxotrophy): HLU
Outline: as §1

[13] = test system: Saccharomyces cerevisiae BY4741 SeMeCo community; assay: z-score of subpopulation abundance vs DMSO median, subpopulation auxotrophic for HUM; higher = larger share of this subpopulation than in DMSO controls; conditions: 10 µM; 24 h; SM minimal medium; subpopulation (auxotrophy): HUM
Outline: as §1

[14] = test system: Saccharomyces cerevisiae BY4741 SeMeCo community; assay: z-score of subpopulation abundance vs DMSO median, subpopulation auxotrophic for HLUM; higher = larger share of this subpopulation than in DMSO controls; conditions: 10 µM; 24 h; SM minimal medium; subpopulation (auxotrophy): HLUM
Outline: as §1

[15] = test system: Saccharomyces cerevisiae BY4741 SeMeCo community; assay: z-score of subpopulation abundance vs DMSO median, subpopulation auxotrophic for LM; higher = larger share of this subpopulation than in DMSO controls; conditions: 10 µM; 24 h; SM minimal medium; subpopulation (auxotrophy): LM
Outline: as §1

[16] = test system: Saccharomyces cerevisiae BY4741 SeMeCo community; assay: z-score of subpopulation abundance vs DMSO median, subpopulation auxotrophic for HLM; higher = larger share of this subpopulation than in DMSO controls; conditions: 10 µM; 24 h; SM minimal medium; subpopulation (auxotrophy): HLM
Outline: as §1

[17] = test system: Saccharomyces cerevisiae BY4741 SeMeCo community; assay: z-score of subpopulation abundance vs DMSO median, subpopulation auxotrophic for LUM; higher = larger share of this subpopulation than in DMSO controls; conditions: 10 µM; 24 h; SM minimal medium; subpopulation (auxotrophy): LUM
Outline: as §1

| Structure (SMILES) | mean cell size [1] | z-score of prototroph abundance [2] | z-score of subpopulation abundance [3] | z-score of subpopulation abundance [4] | z-score of subpopulation abundance [5] | z-score of subpopulation abundance [6] | z-score of subpopulation abundance [7] | z-score of subpopulation abundance [8] | z-score of subpopulation abundance [9] | z-score of subpopulation abundance [10] | z-score of subpopulation abundance [11] | z-score of subpopulation abundance [12] | z-score of subpopulation abundance [13] | z-score of subpopulation abundance [14] | z-score of subpopulation abundance [15] | z-score of subpopulation abundance [16] | z-score of subpopulation abundance [17] |
| --- | --- | --- | --- | --- | --- | --- | --- | --- | --- | --- | --- | --- | --- | --- | --- | --- | --- |
| CC1(C)[C@H](C(=O)O)N2C(=O)C[C@H]2S1(=O)=O [Sulbactam] | 12.3 ± 0.16 | 0.75 | 0.57 | 0.57 | -0.63 | -0.12 | -0.53 | -0.43 | -0.07 | -0.39 | -0.53 | -0.86 | -0.35 | -0.44 |  |  |  |
| NC12CC3CC(CC(C3)C1)C2 [Amantadine] | 12 ± 0.17 | 0 | -0.63 |  | -0.38 | 0.12 | 0.79 | -0.03 | -0.15 | 0.12 | -0.09 | 0.22 | 0.47 | -0.31 | 0.28 | -0.36 | -0.04 |
| Cc1onc(-c2c(F)cccc2Cl)c1C(=O)N[C@@H]1C(=O)N2[C@@H]1SC(C)(C)[C@@H]2C(=O)O [Flucloxacillin sodium] | 12.55 ± 0.1 | -0.59 | 1.08 |  |  | -0.11 | 0.16 |  | -0.23 | 0.64 | -0.43 | -0.04 | 0.1 |  | -0.65 | -0.51 | -0.02 |
| Cc1cc(/C=C/c2ccc3cc(N(C)C)ccc3[n+]2C)c(C)n1-c1ccccc1 [pyrvinium] |  |  | 0.61 |  | 0.84 | -3.04 | 0.05 | -0.29 | -0.67 | 1.08 | -1.44 | -0.46 | -0.73 | -0.49 | -0.19 | -0.3 | -0.14 |
| C[C@]12CC[C@@H]3c4ccc(O)cc4CC[C@H]3[C@@H]1CCC2=O [Estrone] | 12.48 ± 0.098 |  | -0.44 |  |  |  | 0.11 | -0.17 | -0.27 | -0.49 | -0.05 | -0.08 |  | -0.85 | 0.03 | -0.39 |  |
| C/C=C1\[C@H]2C=C(C)C[C@]1(N)c1ccc(=O)[nH]c1C2 [(-)-Huperzine A (HupA)] |  | 0.12 | 1.03 |  | 0.2 | -1.16 | -0.37 | 0.12 | -0.26 | 0.89 | -1.26 | -0.57 | 0.11 | -0.57 | -0.7 | -0.61 | -0.73 |
| COc1cnc(NS(=O)(=O)c2ccc(N)cc2)nc1 [Sulfameter] | 12.53 ± 0.07 | 0 | 0.05 |  | 0.75 | -0.43 | 1.19 | 0.07 | -0.1 | 0.21 | -0.38 | -0.26 | 0.14 | -0.07 | -0.51 | 0.42 | 0.64 |
| C[C@H](NCc1ccc(OCc2cccc(F)c2)cc1)C(N)=O [Safinamide] | 12.47 ± 0.075 | -0.89 | 0.59 |  |  | -0.07 | 0.99 | 0.41 | 1.16 | 0.6 | 0.15 | 0.72 | -0.17 | 0.95 |  | 1.35 | 0.42 |
| CN1CCN2c3ncccc3Cc3ccccc3C2C1 (stereo not given) [Mirtazapine] | 12.38 ± 0.12 | 0.24 | 0.18 |  |  | -0.51 | -0.59 |  | 0.29 | 0.24 | -0.38 | -0.45 | 1.07 |  | -0.11 | -0.85 |  |
| CCCCCCCCc1ccc(CCC(N)(CO)CO)cc1 [Fingolimod] | 12.1 ± 0.37 | 2.04 | -1.67 |  | -1.09 | -0.65 | -0.72 | -1.86 | -0.71 | -1.44 | -1.71 | -1.65 | -1.31 |  | -1.42 | -1.02 | -1.47 |
| CN[C@H]1C(=O)N[C@@H]2Cc3ccc(cc3)Oc3cc4cc(c3O[C@@H]3O[C@H](C(=O)O)[C@@H](O)[C@H](O)[C@H]3NC(=O)CCCCCCCCC(C)C)Oc3ccc(cc3Cl)[C@@H](O)[C@@H]3NC(=O)[C@H](NC(=O)[C@@H]4NC(=O)[C@@H](NC2=O)c2cc(cc(O)c2Cl)Oc2cc1ccc2O)c1ccc(O)c(c1)-c1c(O[C@H]2O[C@H](CO)[C@@H](O)[C@H](O)[C@@H]2O)cc(O)cc1[C@@H](C(=O)NCCCN(C)C)NC3=O [Dalbavancin] | 12.8 ± 0.072 | -0.15 | -4.48 |  |  |  | -0.56 | -1.02 |  | -0.56 | 1.2 | 2.43 | 1.97 | 0.69 | -1.16 | 1.32 | 0.72 |
| Oc1c(Cl)cc(Cl)c(Cl)c1Cc1c(O)c(Cl)cc(Cl)c1Cl [Hexachlorophene] | 12.08 ± 0.11 |  | 0.14 |  | 0.01 |  | -0.56 | 9.29 |  | 5.02 | 3.85 | 1.13 | 14 | 7.77 | 1.88 | 8.62 | 2.37 |
| CC(=O)OCC[N+](C)(C)C [Acetylcholine iodide] | 12.42 ± 0.1 | 1.05 | -0.32 |  | 0.13 |  | -0.57 |  |  |  | -0.89 | 0.05 | -0.36 | -1.3 | -0.62 | -1.52 | -1.27 |
| Nc1nc(N)nc(-c2cc(Cl)ccc2Cl)n1 [Irsogladine] | 12.2 ± 0.19 | 1.03 | -0.36 |  | -1.06 | -0.31 | -1.09 | -0.68 |  | -1.92 | -0.18 | 0.75 |  | -0.22 | 0.16 | -0.41 | -0.45 |
| COC(=O)Nc1nc2cc([S+]([O-])c3ccccc3)ccc2[nH]1 (stereo not given) [Oxfendazole] | 12.59 ± 0.1 | 0.13 | 0.39 |  | 1.29 | 0.08 | 0.48 | -0.28 | 0.76 | 0.53 | 0 | -0.7 | 0.73 | -1.07 | -1.48 | -0.75 | -0.67 |
| CCCN1CCCC[C@H]1C(=O)Nc1c(C)cccc1C [Ropivacaine HCl] | 12.6 ± 0.13 | -0.38 | 0.95 |  | 0.42 | -0.94 | 0.42 | -0.41 |  | 0.78 |  | -0.22 | -0.03 |  |  | 0.38 | -0.08 |
